The whole screen tested about 310,000 compounds, of which about 14,000 (4.5%) showed an effect of 50% or more. The effect is printed as a negative number. What follows is part of a selection rich in strong results, with near analogues and random picks from the rest.
What follows are molecules tested against human ether-à-go-go-related gene (hERG) potassium channel (human, UniProt Q12809) (assay: primary screen, population patch clamp on CHO cells stably expressing hERG; higher = less effect of the substance).
Chain of human ether-à-go-go-related gene (hERG) potassium channel (Q12809 whole entry, looked up): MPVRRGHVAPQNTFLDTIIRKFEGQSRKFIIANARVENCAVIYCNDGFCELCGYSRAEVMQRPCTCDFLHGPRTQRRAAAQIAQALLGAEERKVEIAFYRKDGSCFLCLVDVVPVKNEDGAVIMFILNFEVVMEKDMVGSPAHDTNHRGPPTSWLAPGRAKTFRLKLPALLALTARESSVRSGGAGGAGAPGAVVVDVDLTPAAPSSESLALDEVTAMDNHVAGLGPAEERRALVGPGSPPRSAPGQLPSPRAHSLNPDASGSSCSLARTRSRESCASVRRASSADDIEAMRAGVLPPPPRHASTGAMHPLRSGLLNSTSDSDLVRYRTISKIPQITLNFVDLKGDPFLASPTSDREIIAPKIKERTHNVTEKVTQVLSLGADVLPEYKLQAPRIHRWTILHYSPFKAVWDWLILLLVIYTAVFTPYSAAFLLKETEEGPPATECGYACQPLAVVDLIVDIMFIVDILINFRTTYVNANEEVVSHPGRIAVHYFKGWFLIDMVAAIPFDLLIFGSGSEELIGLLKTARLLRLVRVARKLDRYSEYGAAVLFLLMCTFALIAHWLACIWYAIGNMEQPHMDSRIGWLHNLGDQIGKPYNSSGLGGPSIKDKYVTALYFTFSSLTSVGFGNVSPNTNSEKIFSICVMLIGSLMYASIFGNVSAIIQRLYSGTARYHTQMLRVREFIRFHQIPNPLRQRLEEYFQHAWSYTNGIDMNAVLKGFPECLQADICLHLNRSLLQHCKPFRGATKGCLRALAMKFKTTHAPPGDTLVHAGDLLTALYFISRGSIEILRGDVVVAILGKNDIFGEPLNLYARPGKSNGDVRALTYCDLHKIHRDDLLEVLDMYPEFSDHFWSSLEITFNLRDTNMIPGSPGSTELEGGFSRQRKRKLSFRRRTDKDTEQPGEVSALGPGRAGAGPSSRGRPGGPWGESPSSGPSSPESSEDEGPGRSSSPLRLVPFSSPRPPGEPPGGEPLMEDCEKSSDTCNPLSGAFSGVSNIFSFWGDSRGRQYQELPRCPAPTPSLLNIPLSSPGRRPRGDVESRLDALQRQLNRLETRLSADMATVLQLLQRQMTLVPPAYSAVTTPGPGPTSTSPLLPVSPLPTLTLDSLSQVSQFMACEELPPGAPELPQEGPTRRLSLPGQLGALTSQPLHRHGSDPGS
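Note: peak tail current of the secondary pulse compared with the same well before compound.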

First: Cc1ccc(S(=O)(=O)c2cnc3cc(C)nn3c2N)cc1
Second: Cc1nc2scc(C)n2c(=O)c1S(=O)(=O)N1CCN(c2ccc([N+](=O)[O-])cc2)CC1
The “hERG current change (%, negative = inhibition) at 10uM” value of the first is higher: 0.694% for the first, -12% for the second.

Compared with `Cc1ccc(CN2C(=O)[C@@H]3Cc4c([nH]c5ccccc45)C(C)(C)N3C2=O)cc1`, `Cc1ccc(CN2C(=O)/C(=C\c3ccc(C(=O)NCc4cccnc4)cc3)Oc3ccccc32)cc1` is higher in “hERG current change (%, negative = inhibition) at 10uM” value: 7.62% for the first, 12.9% for the second.

Compared with `O=[N+]([O-])c1ccccc1/C=N/NC1=NS(=O)(=O)c2ccccc21`, `O=C(O)c1ccccc1NS(=O)(=O)c1ccc2c3c(cccc13)C(=O)N2` is higher in “hERG current change (%, negative = inhibition) at 10uM” value: -1.94% for the first, 16.1% for the second.

Going from `O=C(NCCCN1CCCC1=O)NC1CCCCC1` to `CC1CCN(CCCNC(=O)CCCNC(=O)Cn2cnc3sc4c(c3c2=O)CCCC4)CC1`, the “hERG current change (%, negative = inhibition) at 10uM” value rises from 10.9% to 12.3%.

First: Cc1ccc(NC(=S)NNC(=O)c2ccc(N3CCOCC3)c([N+](=O)[O-])c2)cc1Cl
Second: Cc1ccc(NC(=O)NCCCl)cc1S(=O)(=O)N1CCOCC1
The “hERG current change (%, negative = inhibition) at 10uM” value of the first is higher: 6.24% for the first, 1.99% for the second.

Compared with `O=C(O)CCC1=C2c3ccccc3CCN2C(=O)CC1`, `Cc1cc(=O)oc2cc(OCC(=O)NC3CCN(Cc4ccccc4)CC3)ccc12` is lower in “hERG current change (%, negative = inhibition) at 10uM” value: 9.77% for the first, -63.9% for the second.

First: Cc1ccc(C(=O)Nn2cnnc2)cc1Cl
Second: CCOC(=O)c1ccc(NC(=O)c2ccnn2C)cc1
The “hERG current change (%, negative = inhibition) at 10uM” value of the first is higher: 16.3% for the first, 4.61% for the second.

First: CC1CCN(S(=O)(=O)c2ccc(NC(=O)CSc3ncccc3C(=O)O)cc2)CC1
Second: COC(=O)c1ccccc1NC(=O)CN1CCC(n2nnc3cc(C(F)(F)F)ccc32)CC1
The “hERG current change (%, negative = inhibition) at 10uM” value of the first is higher: 7.31% for the first, -6.14% for the second.

Compared with `O=C(COc1ccccc1)NC1CCSC1=O` (centres unmarked), `O=C(COc1ccc(Cl)cc1)NC1CCSC1=O` (centres unmarked) is higher in “hERG current change (%, negative = inhibition) at 10uM” value: -72.9% for the first, -16.8% for the second.

Compared with `O=C(COc1ccccc1)NC1CCSc2ccccc21` (centres unmarked), `CN(C)CCCC1Sc2ccccc2Sc2ccccc21.O=C(O)C(=O)O` (centres unmarked) is lower in “hERG current change (%, negative = inhibition) at 10uM” value: 0.0355% for the first, -56.1% for the second.

First: CCCCc1cc(=O)oc2cc(OCC(=O)N[C@@H](Cc3ccccc3)C(=O)O)ccc12
Second: CCCCc1cc(=O)oc2cc(OCC(=O)NC3CCN(Cc4ccccc4)CC3)ccc12
The “hERG current change (%, negative = inhibition) at 10uM” value of the first is higher: 6.13% for the first, -61.1% for the second.

Going from `CCCCc1cc(=O)oc2cc(OCC(=O)NCC3CCC(C(=O)O)CC3)ccc12` (centres unmarked) to `O=C(COc1ccc2c3c(c(=O)oc2c1)CCC3)NC1CCN(Cc2ccccc2)CC1`, the “hERG current change (%, negative = inhibition) at 10uM” value falls from 18% to -24.9%.

First: Cc1cc(OCC(=O)NC2CCN(Cc3ccccc3)CC2)c2c(C)cc(=O)oc2c1
Second: COc1ccc2cc3cc(C(=O)N4CCN(c5ccccc5)CC4)oc3nc2c1
The “hERG current change (%, negative = inhibition) at 10uM” value of the first is lower: -21.4% for the first, 13.2% for the second.

First: O=c1[nH]c(O)c(N=Nc2ccc3c(c2)OCCO3)c(=O)[nH]1
Second: CC(=O)N1c2ccc(N=Cc3cc(Br)cc(Br)c3O)cc2CC1C (centres unmarked)
The “hERG current change (%, negative = inhibition) at 10uM” value of the first is higher: 14.2% for the first, 2.6% for the second.

Going from `O=C(NNc1ccccn1)C(=O)NNS(=O)(=O)c1ccc(F)cc1` to `CN(C)CCC1Sc2ccccc2Oc2ccccc21.O=C(O)C(=O)O` (centres unmarked), the “hERG current change (%, negative = inhibition) at 10uM” value falls from 12.5% to -24.8%.

Compared with `Cn1c(=O)c2nc(-c3ccccc3)oc2c2ccccc21`, `N#Cc1c(-c2ccccc2)nc(SCC(=O)Nc2ccc(OC(F)(F)Cl)cc2)[nH]c1=O` is higher in “hERG current change (%, negative = inhibition) at 10uM” value: -1.46% for the first, 28.5% for the second.

Going from `CN(C)C(=S)Nc1ccc2ccccc2c1` to `CC1c2ccccc2SC(CCCN(C)C)c2ccccc21.O=C(O)/C=C\C(=O)O` (centres unmarked), the “hERG current change (%, negative = inhibition) at 10uM” value falls from 11.2% to -19.2%.

Compared with `O=C(CN1CCC(n2nnc3cc(C(F)(F)F)ccc32)CC1)NNC(=O)c1ccco1`, `C=CCNC(=O)CN1CCC(n2nnc3cc(C(F)(F)F)ccc32)CC1` is lower in “hERG current change (%, negative = inhibition) at 10uM” value: -24.6% for the first, -50.7% for the second.

Going from `COCC(=O)N1CCC(n2nnc3cc(C(F)(F)F)ccc32)CC1` to `Cc1cc(NC(=O)CN2CCC(n3nnc4cc(C(F)(F)F)ccc43)CC2)no1`, the “hERG current change (%, negative = inhibition) at 10uM” value falls from -22% to -50%.

First: Cc1nc2cc(C(F)(F)F)ccc2n1C1CCN(CC(=O)NC(C)(C)C)CC1
Second: C=CCNC(=O)CN1CCC(n2c(C)nc3cc(C(F)(F)F)ccc32)CC1
The “hERG current change (%, negative = inhibition) at 10uM” value of the first is higher: -19.4% for the first, -62.1% for the second.

Going from `Cc1nc2cc(C(F)(F)F)ccc2n1C1CCN(CC(=O)N2CCOCC2)CC1` to `Cc1nc2cc(C(F)(F)F)ccc2n1C1CCN(CC(=O)N2CCCC2)CC1`, the “hERG current change (%, negative = inhibition) at 10uM” value rises from -44.4% to -13.1%.

First: Cc1nc2cc(C(F)(F)F)ccc2n1C1CCN(C(=O)N2CCOCC2)CC1
Second: COCCNC(=O)CN1CCC(n2c(C)nc3cc(C(F)(F)F)ccc32)CC1
The “hERG current change (%, negative = inhibition) at 10uM” value of the first is lower: -55.7% for the first, -25.6% for the second.

First: CC1Cc2ccccc2N1C(=O)CN1CCC(n2nnc3cc(C(F)(F)F)ccc32)CC1 (centres unmarked)
Second: COc1ccc(C[C@H]2CN3C(=NC[C@@H]3Cc3ccccc3)N2CCNC(=O)CCC2CCCCC2)cc1
The “hERG current change (%, negative = inhibition) at 10uM” value of the first is higher: -67.2% for the first, -73.7% for the second.

First: CC1=C(C#N)C(NC(=O)C(C)(C)C)(C(F)(F)F)C(=O)N1 (centres unmarked)
Second: CCN(CC)c1ccc(NC(=O)CSc2nnc(N)s2)cc1C
The “hERG current change (%, negative = inhibition) at 10uM” value of the first is lower: 1.3% for the first, 2.78% for the second.

Going from `COC(C/C=C\C(=O)[C@H](C)OCc1ccccc1)OC` to `COc1ccc(C[C@H]2CN3C(=NC[C@H]3Cc3ccccc3)N2CCNC(=O)CCC2CCCCC2)cc1`, the “hERG current change (%, negative = inhibition) at 10uM” value falls from 9.66% to -71.9%.

First: O=C(CCC1CCCCC1)NCCN1C2=NC[C@H](Cc3ccccc3)N2C[C@H]1Cc1ccc(O)cc1
Second: O=C(CCC1CCCCC1)NCCN1C2=NC[C@@H](Cc3ccccc3)N2C[C@H]1Cc1ccc(O)cc1
The “hERG current change (%, negative = inhibition) at 10uM” value of the first is higher: -42% for the first, -69.3% for the second.

In the case of `O=C(CCC1CCCCC1)NCCN1C2=NC[C@H](Cc3ccc(O)cc3)N2C[C@H]1Cc1ccc(O)cc1`, the “hERG current change (%, negative = inhibition) at 10uM” value was -4.37%.
